# According to the supplement of paper PMC11732987, “Enantioselective OTUD7B fragment discovery through chemoproteomics screening and high-throughput optimisation” (Communications Chemistry, 2025):
# Unmarked numbers belong to inactive results.
# Legend:
# Assay in all cases: log2 ratio of Biotin-Ahx-Ub-VS probe labelling (fragment/DMSO); higher = less target engagement (more negative = stronger competition), active = hit call of the paper (q ≤ 0.05, log2 ratio ≤ -1)
# Conditions in all cases: compound concentration: 200 uM; treatment time: 3 h
# [1] = target: T1, ALG13 (UniProt Q9NP73)
# T1 sequence (whole entry): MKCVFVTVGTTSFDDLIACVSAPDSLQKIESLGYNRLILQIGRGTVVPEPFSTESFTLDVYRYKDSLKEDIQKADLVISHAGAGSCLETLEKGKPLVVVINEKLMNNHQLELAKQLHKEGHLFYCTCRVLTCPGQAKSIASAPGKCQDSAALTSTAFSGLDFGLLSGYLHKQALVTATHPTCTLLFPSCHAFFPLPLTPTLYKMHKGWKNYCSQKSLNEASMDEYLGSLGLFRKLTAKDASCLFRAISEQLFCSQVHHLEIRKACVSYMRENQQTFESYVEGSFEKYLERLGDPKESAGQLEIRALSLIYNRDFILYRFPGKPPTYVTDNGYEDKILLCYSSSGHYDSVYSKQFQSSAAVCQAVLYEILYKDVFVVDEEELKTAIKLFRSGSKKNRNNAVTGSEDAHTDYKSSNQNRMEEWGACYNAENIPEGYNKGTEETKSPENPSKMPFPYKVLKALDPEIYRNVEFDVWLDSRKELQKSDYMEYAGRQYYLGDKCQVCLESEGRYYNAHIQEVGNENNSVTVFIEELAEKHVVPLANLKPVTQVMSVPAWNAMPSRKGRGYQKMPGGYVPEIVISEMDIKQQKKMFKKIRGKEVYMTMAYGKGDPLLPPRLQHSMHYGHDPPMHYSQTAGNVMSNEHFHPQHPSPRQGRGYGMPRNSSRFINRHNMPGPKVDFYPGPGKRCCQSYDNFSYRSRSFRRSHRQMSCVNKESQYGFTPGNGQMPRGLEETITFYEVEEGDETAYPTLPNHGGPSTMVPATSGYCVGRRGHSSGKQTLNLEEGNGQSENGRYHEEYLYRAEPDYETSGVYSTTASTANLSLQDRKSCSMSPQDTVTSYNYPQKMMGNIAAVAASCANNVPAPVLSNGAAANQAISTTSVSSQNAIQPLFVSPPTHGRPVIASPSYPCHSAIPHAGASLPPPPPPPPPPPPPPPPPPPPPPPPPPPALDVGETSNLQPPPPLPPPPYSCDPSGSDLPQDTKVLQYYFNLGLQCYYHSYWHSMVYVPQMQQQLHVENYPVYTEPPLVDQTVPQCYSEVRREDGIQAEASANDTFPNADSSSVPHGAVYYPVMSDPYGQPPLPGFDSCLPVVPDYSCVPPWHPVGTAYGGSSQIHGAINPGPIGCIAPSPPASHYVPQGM
# Method in brief: (§1)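 HEK293T lysate, 495 µg per sample in Tris/CHAPS/IGEPAL buffer with protease inhibitors, was treated in triplicate with fragment at 200 µM or vehicle for 3 h and then with Biotin-Ahx-Ub-VS at 0.5 µM final for 1 h. Labelled DUBs were NeutrAvidin-enriched, digested with LysC and trypsin, and run by diaPASEF LC-MS/MS. Spectronaut label-free quantities were global-median-normalised, and values are average log2 fragment/vehicle ratios by unpaired t-test on proteins with ≥2 unique peptides.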
# [2] = target: ATXN3 (UniProt P54252)
# Sequence of ATXN3 (P54252 whole entry): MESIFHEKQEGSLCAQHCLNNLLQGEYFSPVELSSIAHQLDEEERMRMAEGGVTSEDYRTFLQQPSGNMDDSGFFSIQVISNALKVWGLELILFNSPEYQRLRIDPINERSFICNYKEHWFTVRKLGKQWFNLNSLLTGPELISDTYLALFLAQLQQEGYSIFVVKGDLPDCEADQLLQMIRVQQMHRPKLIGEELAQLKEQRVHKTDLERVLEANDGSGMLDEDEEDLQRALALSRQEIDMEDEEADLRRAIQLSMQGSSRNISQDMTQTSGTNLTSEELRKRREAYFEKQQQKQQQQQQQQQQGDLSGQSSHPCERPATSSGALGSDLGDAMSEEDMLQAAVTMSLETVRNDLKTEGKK
# Method in brief: as §1
# [3] = target: T2, BAP1 (UniProt Q92560)
# T2 sequence (whole entry): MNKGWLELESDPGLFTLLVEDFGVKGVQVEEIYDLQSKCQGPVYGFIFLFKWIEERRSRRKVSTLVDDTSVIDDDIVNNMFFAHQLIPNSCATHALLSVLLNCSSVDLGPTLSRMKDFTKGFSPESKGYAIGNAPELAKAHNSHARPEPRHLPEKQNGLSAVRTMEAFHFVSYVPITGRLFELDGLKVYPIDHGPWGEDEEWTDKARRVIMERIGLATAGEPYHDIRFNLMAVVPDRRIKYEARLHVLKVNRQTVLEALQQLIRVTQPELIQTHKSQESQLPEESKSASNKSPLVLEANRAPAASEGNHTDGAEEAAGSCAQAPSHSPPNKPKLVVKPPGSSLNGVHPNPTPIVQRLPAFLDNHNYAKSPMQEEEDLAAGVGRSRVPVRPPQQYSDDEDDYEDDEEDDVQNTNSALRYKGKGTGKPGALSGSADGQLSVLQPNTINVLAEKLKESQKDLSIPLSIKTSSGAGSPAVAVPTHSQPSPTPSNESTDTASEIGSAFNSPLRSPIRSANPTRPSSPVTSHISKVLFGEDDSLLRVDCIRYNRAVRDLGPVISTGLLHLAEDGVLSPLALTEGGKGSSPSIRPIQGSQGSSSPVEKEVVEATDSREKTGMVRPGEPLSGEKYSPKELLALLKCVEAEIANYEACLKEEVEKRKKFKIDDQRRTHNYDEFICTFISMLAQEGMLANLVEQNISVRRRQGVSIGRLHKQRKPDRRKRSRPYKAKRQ
# Method in brief: as §1
# [4] = target: EIF3F (UniProt O00303)
# Sequence of EIF3F (O00303 whole entry): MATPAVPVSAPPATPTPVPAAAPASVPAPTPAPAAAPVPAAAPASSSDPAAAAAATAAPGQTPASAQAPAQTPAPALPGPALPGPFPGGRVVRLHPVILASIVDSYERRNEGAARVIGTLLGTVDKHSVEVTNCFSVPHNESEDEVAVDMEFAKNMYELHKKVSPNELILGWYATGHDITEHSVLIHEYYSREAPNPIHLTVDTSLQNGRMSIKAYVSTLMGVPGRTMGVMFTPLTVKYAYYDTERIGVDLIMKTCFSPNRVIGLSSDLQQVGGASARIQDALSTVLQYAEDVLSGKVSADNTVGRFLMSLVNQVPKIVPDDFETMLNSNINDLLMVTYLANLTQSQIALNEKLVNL
# Method in brief: as §1
# [5] = target: EIF3H (UniProt O15372)
# Sequence of EIF3H (O15372 whole entry): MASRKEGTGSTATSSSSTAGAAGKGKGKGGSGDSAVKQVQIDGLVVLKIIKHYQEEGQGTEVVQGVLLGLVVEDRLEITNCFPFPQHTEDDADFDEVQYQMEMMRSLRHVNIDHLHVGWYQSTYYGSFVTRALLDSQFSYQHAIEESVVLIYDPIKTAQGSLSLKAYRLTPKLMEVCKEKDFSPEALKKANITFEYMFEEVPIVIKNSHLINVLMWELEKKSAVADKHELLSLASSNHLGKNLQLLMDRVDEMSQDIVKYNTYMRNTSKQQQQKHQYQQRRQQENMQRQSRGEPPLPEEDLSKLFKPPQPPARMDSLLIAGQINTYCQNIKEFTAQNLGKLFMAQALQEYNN
# Method in brief: as §1
# [6] = target: T3, FAM105A (UniProt Q9NUU6)
# T3 sequence (whole entry): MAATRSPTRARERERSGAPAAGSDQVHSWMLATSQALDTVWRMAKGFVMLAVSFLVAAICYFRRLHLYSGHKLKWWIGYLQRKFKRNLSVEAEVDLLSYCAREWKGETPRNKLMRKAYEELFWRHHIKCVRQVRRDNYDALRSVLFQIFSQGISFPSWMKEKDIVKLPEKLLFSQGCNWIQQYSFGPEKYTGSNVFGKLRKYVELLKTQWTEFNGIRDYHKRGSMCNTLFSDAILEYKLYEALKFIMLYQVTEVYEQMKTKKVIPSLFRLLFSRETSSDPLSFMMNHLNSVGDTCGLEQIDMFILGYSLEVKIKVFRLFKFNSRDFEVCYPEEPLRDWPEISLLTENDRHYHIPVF
# Method in brief: as §1
# [7] = target: OTUB1 (UniProt Q96FW1)
# Sequence of OTUB1 (Q96FW1 whole entry): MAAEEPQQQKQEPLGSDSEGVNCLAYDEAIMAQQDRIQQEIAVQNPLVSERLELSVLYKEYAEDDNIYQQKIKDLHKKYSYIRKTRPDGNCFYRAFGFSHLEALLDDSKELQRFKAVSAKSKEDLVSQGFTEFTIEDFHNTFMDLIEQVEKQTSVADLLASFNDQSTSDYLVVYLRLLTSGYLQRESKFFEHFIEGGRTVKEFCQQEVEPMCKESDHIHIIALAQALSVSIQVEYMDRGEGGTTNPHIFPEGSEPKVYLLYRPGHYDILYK
# Method in brief: as §1
# [8] = target: T4, OTUD4 (UniProt Q01804)
# T4 sequence (whole entry): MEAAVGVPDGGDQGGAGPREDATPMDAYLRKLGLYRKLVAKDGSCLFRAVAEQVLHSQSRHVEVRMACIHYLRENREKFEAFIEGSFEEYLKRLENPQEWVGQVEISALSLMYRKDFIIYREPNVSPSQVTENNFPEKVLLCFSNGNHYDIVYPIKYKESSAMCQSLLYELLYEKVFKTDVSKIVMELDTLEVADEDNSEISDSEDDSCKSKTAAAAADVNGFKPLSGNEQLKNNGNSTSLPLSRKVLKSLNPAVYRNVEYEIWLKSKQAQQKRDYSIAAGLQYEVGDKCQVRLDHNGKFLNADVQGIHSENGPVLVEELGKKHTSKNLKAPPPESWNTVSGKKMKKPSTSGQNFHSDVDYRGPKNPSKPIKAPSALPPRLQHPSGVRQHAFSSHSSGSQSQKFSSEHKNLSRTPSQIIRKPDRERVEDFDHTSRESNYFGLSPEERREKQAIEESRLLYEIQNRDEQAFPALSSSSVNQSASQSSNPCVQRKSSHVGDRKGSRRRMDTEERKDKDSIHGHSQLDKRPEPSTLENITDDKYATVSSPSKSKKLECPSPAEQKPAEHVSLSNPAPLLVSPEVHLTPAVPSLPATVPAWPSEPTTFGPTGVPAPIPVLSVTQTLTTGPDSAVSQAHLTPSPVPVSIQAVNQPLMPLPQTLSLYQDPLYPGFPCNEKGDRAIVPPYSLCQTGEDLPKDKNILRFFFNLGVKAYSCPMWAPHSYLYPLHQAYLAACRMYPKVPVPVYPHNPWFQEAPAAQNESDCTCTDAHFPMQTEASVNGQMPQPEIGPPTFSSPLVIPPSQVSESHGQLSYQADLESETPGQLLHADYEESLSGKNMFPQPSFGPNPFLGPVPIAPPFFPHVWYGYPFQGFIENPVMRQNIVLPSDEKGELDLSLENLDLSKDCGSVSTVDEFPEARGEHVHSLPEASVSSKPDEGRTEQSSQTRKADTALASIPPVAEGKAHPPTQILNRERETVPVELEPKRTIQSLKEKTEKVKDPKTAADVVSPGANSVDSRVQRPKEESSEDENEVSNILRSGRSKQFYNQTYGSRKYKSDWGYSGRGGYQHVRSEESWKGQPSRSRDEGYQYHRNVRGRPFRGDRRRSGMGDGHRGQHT
# Method in brief: as §1
# [9] = target: T5, OTUD5 (UniProt Q96G74)
# T5 sequence (whole entry): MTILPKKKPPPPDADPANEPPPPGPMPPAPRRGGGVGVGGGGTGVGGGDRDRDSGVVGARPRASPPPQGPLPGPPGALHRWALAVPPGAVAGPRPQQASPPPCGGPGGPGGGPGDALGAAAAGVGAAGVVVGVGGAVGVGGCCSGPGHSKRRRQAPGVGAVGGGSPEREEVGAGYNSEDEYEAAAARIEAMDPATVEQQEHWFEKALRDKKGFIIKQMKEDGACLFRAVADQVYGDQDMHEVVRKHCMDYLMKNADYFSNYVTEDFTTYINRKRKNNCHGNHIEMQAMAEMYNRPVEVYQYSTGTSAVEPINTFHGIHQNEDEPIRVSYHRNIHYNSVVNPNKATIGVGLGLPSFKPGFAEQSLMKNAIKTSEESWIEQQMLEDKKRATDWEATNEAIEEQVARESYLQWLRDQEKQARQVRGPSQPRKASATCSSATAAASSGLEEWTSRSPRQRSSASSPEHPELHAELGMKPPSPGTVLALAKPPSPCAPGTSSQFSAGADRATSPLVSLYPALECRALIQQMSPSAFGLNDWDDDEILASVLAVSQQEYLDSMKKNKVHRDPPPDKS
# Method in brief: as §1
compound,measurement,setting,value
O=C(CCl)N[C@H]1CC[C@@H](CO)CC1,log2 ratio of Biotin-Ahx-Ub-VS probe labelling,[1],0.27
same,log2 ratio of Biotin-Ahx-Ub-VS probe labelling,[2],-0.868
same,log2 ratio of Biotin-Ahx-Ub-VS probe labelling,[3],-1.34 (active)
same,log2 ratio of Biotin-Ahx-Ub-VS probe labelling,[4],-0.486
same,log2 ratio of Biotin-Ahx-Ub-VS probe labelling,[5],0.0529
same,log2 ratio of Biotin-Ahx-Ub-VS probe labelling,[6],-0.00946
same,log2 ratio of Biotin-Ahx-Ub-VS probe labelling,[7],-0.626
same,log2 ratio of Biotin-Ahx-Ub-VS probe labelling,[8],-0.852
same,log2 ratio of Biotin-Ahx-Ub-VS probe labelling,[9],-0.686
